Test results from the supplement of paper PMC6522484.
± gives the standard deviation of the averaged measurements.

Assays:
DLD1 [1] = experiment: cell viability (CellTiter-Glo) relative to plate median (fraction of plate median); higher = more viable cells; details: 5 µM; treatment time 24 h; reporter: 7TFP
Procedure, shortened: (§1)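 Colorectal cancer cell lines stably transduced with lentiviral TCF/Wnt firefly luciferase reporters (7TFP or TCF4/Wnt) were seeded in 384-well plates. 24 h later they received library compounds at a final 5 µM for 24 h. Parallel plates were read for firefly luciferase or CellTiterGlo luminescence on a Tecan F500 reader. Each well's signal was normalised to the plate median (webcellHTS2, additive, no log transformation), and the mean of two independent replicates is reported.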

HCT116 = experiment: as above; details: 5 µM; treatment time 24 h; reporter: TCF4/Wnt
Procedure, shortened: as §1

SW480 [2] = experiment: as above; details: 5 µM; treatment time 24 h; reporter: 7TFP
Procedure, shortened: as §1

DLD1 [3] = experiment: TCF/Wnt firefly luciferase reporter signal relative to plate median (fraction of plate median); higher = higher Wnt reporter signal; details: 5 µM; treatment time 24 h; reporter: 7TFP
Procedure, shortened: as §1

SW480 [4] = experiment: as above; details: 5 µM; treatment time 24 h; reporter: 7TFP
Procedure, shortened: as §1

Row | Structure (SMILES) | cell viability (DLD1 [1]) | cell viability (HCT116) | cell viability (SW480 [2]) | TCF/Wnt firefly luciferase reporter signal (DLD1 [3]) | TCF/Wnt firefly luciferase reporter signal (SW480 [4])
1 | O=[N+]([O-])c1cccc2c(Br)[nH]nc12 | 0.994 ± 0.0057 | 1.02 ± 0.021 | 0.957 ± 0.034 | 0.984 ± 0.037 | 0.967 ± 0.13
2 | O=c1c(O)c(-c2ccc(O)c(O)c2)oc2c(O[C@@H]3O[C@H](CO)[C@@H](O)[C@H](O)[C@H]3O)c(O)cc(O)c12 | 0.99 ± 0.057 | 0.905 ± 0.22 | 0.976 ± 0.033 | 1.1 ± 0.078 | 0.997 ± 0.061
3 | COc1ccc(OC)c(C(O)CNC(=O)CN)c1 (stereo not given) | 0.944 ± 0.067 | 0.912 ± 0.064 | 1.03 ± 0.035 | 1.06 ± 0.2 | 1.16 ± 0.092
4 | CCCOc1ccc2[nH]c(NC(=O)OC)nc2c1 | 0.979 ± 0.011 | 1.08 ± 0.2 | 1.13 ± 0.071 | 0.959 ± 0.21 | 0.957 ± 0.035
5 | NS(=O)(=O)c1ccc(S(=O)(=O)Nc2cccc3c(Cl)c[nH]c23)cc1 [indisulam] | 1.04 ± 0.028 | 0.747 ± 0.07 | 0.926 ± 0.0028 | 1.17 ± 0.014 | 1.1 ± 0.15
6 | O=c1oc(CO)c(CO)c2cccc(O)c12 [8-hydroxy-3,4-bis-(hydroxymethyl)-isocumarin] | 0.91 ± 0.03 | 0.981 ± 0.098 | 0.967 ± 0.038 | 1.09 ± 0.092 | 1.05 ± 0.057
7 | CC(N)C12CC3CC(CC(C3)C1)C2 (stereo not given) | 1.02 ± 0.028 | 0.986 ± 0.02 | 0.977 ± 0.025 | 0.962 ± 0.03 | 0.9945 ± 0.0078
8 | COC(=O)[C@H](c1ccccc1Cl)N1CCc2sccc2C1 | 1.045 ± 0.0071 | 0.921 ± 0.02 | 1.07 ± 0.028 | 0.853 ± 0.041 | 0.906 ± 0.016
9 | CC1=C(C/C=C(\C)CCC[C@H](C)CCC[C@H](C)CCCC(C)C)C(=O)c2ccccc2C1=O | 0.9945 ± 0.00071 | 0.988 ± 0.06 | 0.998 ± 0.045 | 0.819 ± 0.03 | 0.92 ± 0.064
10 | CN(C)CCOC(=O)COc1ccc(Cl)cc1 | 0.979 ± 0.0085 | 0.991 ± 0.083 | 0.956 ± 0.052 | 1.21 ± 0.14 | 1.14 ± 0.05
11 | C[C@]12C=CC(=O)C=C1CC[C@@H]1[C@@H]2[C@@H](O)C[C@@]2(C)[C@H]1CC[C@]2(O)C(=O)COC(=O)CCC(=O)O | 1.02 ± 0.028 | 1.01 ± 0.092 | 1.03 ± 0.014 | 1.075 ± 0.0071 | 0.969 ± 0.072
12 | CCOC(=O)c1c(C)cc(O)cc1O | 1.11 ± 0.085 | 1.01 ± 0.09 | 1.07 ± 0.014 | 1.06 ± 0.14 | 1.08 ± 0.042
13 | Cc1noc(NS(=O)(=O)c2ccc(N)cc2)c1C | 0.904 ± 0.0057 | 1.04 ± 0.13 | 0.915 ± 0.044 | 1.02 ± 0.076 | 0.984 ± 0.079
14 | COc1cc(/C=C/C(=O)O)ccc1O | 1.004 ± 0.0092 | 1.11 ± 0.057 | 1.01 ± 0.038 | 0.972 ± 0.069 | 1.12 ± 0.078
15 | CN1CC(=O)NC1=N | 1.02 ± 0.04 | 0.943 ± 0.021 | 1.02 ± 0.021 | 0.979 ± 0.059 | 0.935 ± 0.13
16 | Nc1ccc(S(N)(=O)=O)cc1 | 1.04 ± 0.081 | 0.975 ± 0.031 | 1.065 ± 0.0071 | 1.04 | 1.02 ± 0.073
17 | CC[C@H](C)C(=O)O[C@H]1C[C@@H](C)C=C2C=C[C@H](C)[C@H](CC[C@@H]3C[C@@H](O)CC(=O)O3)[C@H]21 | 1.02 ± 0.086 | 1.06 ± 0.028 | 1.035 ± 0.0071 | 1.02 ± 0.079 | 1.07 ± 0.021
18 | CC12CCC(CC1=O)C2(C)C (stereo not given) | 0.974 ± 0.037 | 0.941 ± 0.2 | 1.04 ± 0.05 | 1.02 ± 0.061 | 0.969 ± 0.14
19 | O=c1[nH]cc(F)c(=O)[nH]1 | 1.03 ± 0.083 | 0.905 ± 0.054 | 1.11 ± 0.014 | 1.01 ± 0.13 | 0.9685 ± 0.0064
20 | CCCCC(=O)O[C@]1(C(=O)CO)[C@@H](C)C[C@H]2[C@@H]3CCC4=CC(=O)C=C[C@]4(C)[C@@]3(F)[C@@H](O)C[C@@]21C | 1.04 ± 0.021 | 1.15 ± 0.028 | 0.987 ± 0.047 | 0.868 ± 0.011 | 0.942 ± 0.22
21 | CCN(CCO)CCCC(C)Nc1ccnc2cc(Cl)ccc12 (stereo not given) | 1.05 ± 0.097 | 0.998 ± 0.1 | 0.986 ± 0.0057 | 1.02 ± 0.076 | 1.045 ± 0.0071
22 | CC(=O)OC(C)(C)[C@@H]1Cc2cc3ccc(=O)oc3cc2O1 | 1.06 ± 0.014 | 1.1 ± 0.014 | 1.03 ± 0.062 | 0.896 ± 0.039 | 0.944 ± 0.077
23 | CC1=CC(=O)C(C(C)C)=CC1=O | 1.04 ± 0.057 | 1.03 ± 0.054 | 1.05 ± 0.014 | 1.09 ± 0.11 | 1.1 ± 0.064
24 | COC(=O)[C@H]1[C@H]2C[C@@H]3c4[nH]c5cc(OC)ccc5c4CCN3C[C@H]2C[C@@H](OC(=O)c2cc(OC)c(OC)c(OC)c2)[C@@H]1OC | 0.932 ± 0.065 | 1.02 ± 0.07 | 0.972 ± 0.054 | 0.974 ± 0.093 | 1.01 ± 0.018
25 | NCCCCC(=O)O | 0.9365 ± 0.0021 | 0.981 ± 0.098 | 1.03 ± 0.021 | 1.06 ± 0.19 | 0.9645 ± 0.00071
26 | Cn1c(=O)[nH]c(=O)c2[nH]cnc21 | 0.955 ± 0.026 | 0.8635 ± 0.0064 | 0.967 ± 0.032 | 1.09 ± 0.17 | 1.16 ± 0.042
27 | C[C@]12CC[C@@H](O)C[C@H]1CCc1ccccc12 [3alpha-HYDROXY-4,4-BISNOR-8,11,13-PODOCARPATRIENE] | 1.03 ± 0.08 | 1.01 ± 0.27 | 1.03 ± 0.014 | 0.971 ± 0.022 | 1.15 ± 0.064
28 | COc1ccc(C(=O)c2ccccc2)c(O)c1 | 1.04 ± 0.042 | 1.185 ± 0.0071 | 1.01 ± 0.016 | 0.8625 ± 0.0064 | 1.05 ± 0.028
29 | CC1CCC(C(C)C)C(O)C1 (stereo not given) | 1.05 ± 0.1 | 1.04 | 1.02 ± 0.066 | 1.09 ± 0.035 | 1.01 ± 0.09
30 | CC(=O)[C@@]1(O)CC[C@H]2[C@@H]3C[C@H](C)C4=CC(=O)C=C[C@]4(C)[C@@]3(F)[C@@H](O)C[C@@]21C | 1.07 ± 0.085 | 1.03 | 0.957 ± 0.044 | 0.985 ± 0.079 | 0.99 ± 0.057
